{"source": "PubChem BioAssay (EPA / NIEHS)", "note": "Results filed as inconclusive are left out. Calls of active or inactive are those of the source. Rule for the calls: active = hit-call score of the fitted dose curve at least 0.9, where 1 is the maximum; inconclusive = response in the unintended direction; inactive = score below 0.9.", "data": [{"tested_on": "not listed separately", "test": "TOX21_p53_BLA_p3_viability: Viability Assessment in the Tox21 HCT-116 p53 Agonism Beta-lactamase Assay, Phase 3 (AID 2283593);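 note: cells exposed to compound for 16 h before reading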", "in_short": "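Cellular ATP was quantified by CellTiter-Glo luminescence, read after 30 min at room temperature. Beforehand, HCT116 cells (4000/well) received compound 5 h post-seeding, 217-fold diluted from DMSO, then incubated 16 h at 37C.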", "values": [{"smiles": "N#CN=C1SCCN1Cc1ccc(Cl)nc1", "outcome": "inactive"}, {"smiles": "Clc1cccc(C(Cl)(Cl)Cl)n1", "outcome": "inactive"}, {"smiles": "CC1(C)CON(Cc2ccccc2Cl)C1=O", "outcome": "inactive"}, {"smiles": "CCOc1nc(C(Cl)(Cl)Cl)ns1", "outcome": "inactive"}, {"smiles": "CCSC(=O)N1CCCCCC1", "outcome": "inactive"}, {"smiles": "COc1cc(OC)nc(NC(=O)NS(=O)(=O)c2ncccc2OCC(F)(F)F)n1", "outcome": "inactive"}, {"smiles": "CNC(=O)Oc1cccc2ccccc12", "outcome": "inactive"}]}, {"target": "Cellular tumor antigen p53 (Homo sapiens) (UniProt P04637)", "sequence (P04637 whole entry, looked up)": "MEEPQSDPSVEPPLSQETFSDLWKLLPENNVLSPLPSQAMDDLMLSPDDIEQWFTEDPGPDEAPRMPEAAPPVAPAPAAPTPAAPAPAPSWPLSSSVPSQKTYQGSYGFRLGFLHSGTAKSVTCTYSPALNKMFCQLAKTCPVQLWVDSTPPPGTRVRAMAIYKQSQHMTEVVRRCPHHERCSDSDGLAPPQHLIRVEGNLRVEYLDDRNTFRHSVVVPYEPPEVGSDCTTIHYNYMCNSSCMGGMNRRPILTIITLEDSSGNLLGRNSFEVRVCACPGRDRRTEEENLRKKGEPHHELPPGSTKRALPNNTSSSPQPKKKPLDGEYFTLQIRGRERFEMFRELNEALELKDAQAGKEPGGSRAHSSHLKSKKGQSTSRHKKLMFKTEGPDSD", "test": "TOX21_p53_BLA_p3_ratio: Tox21 HCT-116 p53 Agonism Beta-lactamase Assay, Ratio, Phase 3 (AID 2283596)", "in_short": "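Cells were seeded at 4000/well, rested 5 h at 37C, then dosed with DMSO compound solutions (217-fold dilution) for 16 h. CCF4-AM substrate was loaded for 2 h at room temperature, and the 460/530 nm emission ratio was fitted for gain of signal versus DMSO.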", "values": [{"smiles": "CNC(=O)N(C)c1nnc(C(C)(C)C)s1", "outcome": "inactive"}, {"smiles": "Nc1cnn(-c2ccccc2)c(=O)c1Cl", "outcome": "inactive"}, {"smiles": "CN=C=S", "outcome": "inactive"}, {"smiles": "CC(C)Nc1nc(Cl)nc(NC(C)C)n1", "outcome": "inactive"}, {"smiles": "CCCC(=NOCC)C1=C(O)CC(CC(C)SCC)CC1=O", "note": "(stereo not drawn)", "outcome": "inactive"}, {"smiles": "CCOP(=S)(OCC)Oc1nc(Cl)n(C(C)C)n1", "outcome": "inactive"}, {"smiles": "N#CN=C1SCCN1Cc1ccc(Cl)nc1", "outcome": "inactive"}, {"smiles": "COC(=O)c1c(C(F)F)nc(C(F)(F)F)c(C2=NCCS2)c1CC(C)C", "outcome": "inactive"}, {"smiles": "O=P(O)(O)CCCl", "outcome": "inactive"}, {"smiles": "Clc1cccc(C(Cl)(Cl)Cl)n1", "outcome": "inactive"}, {"smiles": "COc1cc(Cl)c(OC)cc1Cl", "outcome": "inactive"}, {"smiles": "CC(C)C1(C)N=C(c2ncccc2C(=O)O)NC1=O", "note": "(stereo not drawn)", "outcome": "inactive"}, {"smiles": "CC1(C)CON(Cc2ccccc2Cl)C1=O", "outcome": "inactive"}, {"smiles": "CCSC(=O)N1CCCCCC1", "outcome": "inactive"}, {"smiles": "CCNP(=S)(OC)O/C(C)=C/C(=O)OC(C)C", "note": "(stereo not drawn)", "outcome": "inactive"}, {"smiles": "Cc1cc(C)nc(Nc2ccccc2)n1", "outcome": "inactive"}, {"smiles": "COc1cc(OC)nc(NC(=O)NS(=O)(=O)c2ncccc2OCC(F)(F)F)n1", "outcome": "inactive"}, {"smiles": "CCN(CC)c1nc(C)cc(OP(=S)(OC)OC)n1", "outcome": "inactive"}, {"smiles": "CCOc1nc(F)cc2nc(S(=O)(=O)Nc3c(Cl)cccc3Cl)nn12", "outcome": "inactive"}, {"smiles": "CCCCOCN(C(=O)CCl)c1c(CC)cccc1CC", "outcome": "inactive"}, {"smiles": "CNC(=O)Oc1cccc2ccccc12", "outcome": "inactive"}, {"smiles": "N#Cc1c(Cl)cccc1Cl", "outcome": "inactive"}]}, {"tested_on": "not listed separately", "test": "TOX21_p53_BLA_p4_viability: Viability Assessment in the Tox21 HCT-116 p53 Agonism Beta-lactamase Assay, Phase 4 (AID 2283597);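 note: hits lower the luminescence signal meaning cytotoxicity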", "in_short": "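In this multiplexed secondary endpoint, HCT116 cells (4000 per well, compound at 5 h, 16 h treatment) received CellTiter-Glo after the beta-lactamase read. Luminescence after 30 min RT reflects ATP, and falling signal marks cytotoxicity.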", "values": [{"smiles": "CNC(=O)N(C)c1nnc(C(C)(C)C)s1", "outcome": "inactive"}, {"smiles": "Clc1nc(Cl)nc(Nc2ccccc2Cl)n1", "outcome": "inactive"}, {"smiles": "CN/C(=N\\[N+](=O)[O-])NCc1cnc(Cl)s1", "outcome": "inactive"}, {"smiles": "CN=C=S", "outcome": "inactive"}, {"smiles": "Cc1cnc(C2=NC(C)(C(C)C)C(=O)N2)c(C(=O)O)c1", "note": "(stereo not drawn)", "outcome": "inactive"}, {"smiles": "CCCC(=NOCC)C1=C(O)CC(CC(C)SCC)CC1=O", "note": "(stereo not drawn)", "outcome": "inactive"}, {"smiles": "COC(=O)c1c(C(F)F)nc(C(F)(F)F)c(C2=NCCS2)c1CC(C)C", "outcome": "inactive"}, {"smiles": "Clc1cccc(C(Cl)(Cl)Cl)n1", "outcome": "inactive"}, {"smiles": "CC(C)C1(C)N=C(c2ncccc2C(=O)O)NC1=O", "note": "(stereo not drawn)", "outcome": "inactive"}, {"smiles": "CC1(C)CON(Cc2ccccc2Cl)C1=O", "outcome": "inactive"}, {"smiles": "CCOc1nc(C(Cl)(Cl)Cl)ns1", "outcome": "inactive"}, {"smiles": "CCNP(=S)(OC)O/C(C)=C/C(=O)OC(C)C", "note": "(stereo not drawn)", "outcome": "inactive"}, {"smiles": "Cc1cc(C)nc(Nc2ccccc2)n1", "outcome": "inactive"}, {"smiles": "COc1cc(OC)nc(NC(=O)NS(=O)(=O)c2ncccc2OCC(F)(F)F)n1", "outcome": "inactive"}, {"smiles": "CCN(CC)c1nc(C)cc(OP(=S)(OC)OC)n1", "outcome": "inactive"}, {"smiles": "CS(=O)(=O)c1cc(C(F)(F)F)ccc1C(=O)c1cnoc1C1CC1", "outcome": "inactive"}, {"smiles": "CCOc1nc(F)cc2nc(S(=O)(=O)Nc3c(Cl)cccc3Cl)nn12", "outcome": "inactive"}, {"smiles": "CCCCOCN(C(=O)CCl)c1c(CC)cccc1CC", "AC50": "67.9 µM (active)"}, {"smiles": "CNC(=O)Oc1cccc2ccccc12", "outcome": "inactive"}]}]}
